# Active and inactive are the calls of the source. The calls were made as follows: active = hit-call score of the fitted dose curve at least 0.9, where 1 is the maximum; inactive = score below 0.9.
# Test: APR_HepG2_MitoticArrest_72hr: Apredica 72-hour HepG2 Assay for Mitotic Arrest (AID 2282918)
# Conditions: high-content imaging, actives raise or lower the signal
# Method in brief: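 HepG2, 72 hr exposure, 0.39–200 uM in duplicate, 0.5% v/v DMSO final. Formaldehyde-fixed, Triton-permeabilized, anti-phospho-histone H3/FITC plus Hoechst. ArrayScan imaging at 20x; curves fit bidirectionally against DMSO baseline.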
Compound,outcome,AC50
CN1COCN(Cc2cnc(Cl)s2)C1=N[N+](=O)[O-],inactive,–
O=C(O)c1cc(Oc2ccc(C(F)(F)F)cc2Cl)ccc1[N+](=O)[O-],inactive,–
Nc1c(Cl)cc([N+](=O)[O-])cc1Cl,inactive,–
CSc1nc(NC(C)C)nc(NC(C)C)n1,inactive,–
COP(=O)(NC(C)=O)SC (stereo unspecified),inactive,–
CCOP(=S)(OCC)OC(Cl)C(Cl)(Cl)Cl (stereo unspecified),inactive,–
COc1cc(OC)nc(Sc2cccc(Cl)c2C(=O)O)n1,inactive,–
CC1=NNC(=O)N(/N=C/c2cccnc2)C1,inactive,–
CCC(=O)Nc1ccc(Cl)c(Cl)c1,inactive,–
COc1cccc(C(=O)NN(C(=O)c2cc(C)cc(C)c2)C(C)(C)C)c1C,inactive,–
CCCSP(=O)(OCC)Oc1ccc(Br)cc1Cl (stereo unspecified),inactive,–
COc1ccc(C(=CC(=O)N2CCOCC2)c2ccc(Cl)cc2)cc1OC,inactive,–
S=C1NCCN1,inactive,–
CC(C)[C@H](C(=O)O[C@H](C#N)c1cccc(Oc2ccccc2)c1)c1ccc(Cl)cc1,inactive,–
CCOP(=S)(OCC)Oc1ccc([N+](=O)[O-])cc1,inactive,–
Nc1nc(N)nc(NC2CC2)n1,inactive,–
CCCSP(=O)(OCC)SCCC,inactive,–
FC(F)C(F)(F)OCC(Cn1cncn1)c1ccc(Cl)cc1Cl (stereo unspecified),–,100 µM (active)
CC1(C(=O)Nc2ccc(O)c(Cl)c2Cl)CCCCC1,inactive,–
CN(C)[C@@H]1C(=O)C(C(N)=O)=C(O)[C@@]2(O)C(=O)C3=C(O)c4c(O)cccc4[C@@](C)(O)[C@H]3[C@H](O)[C@@H]12,inactive,–
CNC(=O)Oc1cccc2c1OC(C)(C)O2,inactive,–
